# Test results reported in PubChem BioAssay AID493194 (Broad Institute, 2011).
# Entries with a potency or affinity are not part of this list. Records with an inconclusive call do not appear. The source made the active and inactive calls.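 How the source made its calls: active means a valid curve of falling signal whose half-effect concentration is at most ten times the top tested dose; inconclusive means flat curve at 30 to 70% inhibition, or poor fit; inactive means signal rise, flat within 30%, or potency beyond limit.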
# Target: Scavenger receptor class B member 1 (Mus musculus) (UniProt Q61009)
# Test: inhibitors of SR-BI mediated HDL lipid uptake, dose response, ldlA[mSR-BI] cells, fluorescence, cherry pick (AID 493194);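 further: CHO cells lacking LDL receptor and overexpressing mouse SR-BI; cellular uptake of fluorescently labeled HDL measured as cell fluorescence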
# Settings: CHO ldlA[mSR-BI] DiI-HDL uptake fluorescence, 3 h; series mostly up to 35 µM
# Chain of Scavenger receptor class B member 1 (Mus musculus) (Q61009 whole entry, looked up): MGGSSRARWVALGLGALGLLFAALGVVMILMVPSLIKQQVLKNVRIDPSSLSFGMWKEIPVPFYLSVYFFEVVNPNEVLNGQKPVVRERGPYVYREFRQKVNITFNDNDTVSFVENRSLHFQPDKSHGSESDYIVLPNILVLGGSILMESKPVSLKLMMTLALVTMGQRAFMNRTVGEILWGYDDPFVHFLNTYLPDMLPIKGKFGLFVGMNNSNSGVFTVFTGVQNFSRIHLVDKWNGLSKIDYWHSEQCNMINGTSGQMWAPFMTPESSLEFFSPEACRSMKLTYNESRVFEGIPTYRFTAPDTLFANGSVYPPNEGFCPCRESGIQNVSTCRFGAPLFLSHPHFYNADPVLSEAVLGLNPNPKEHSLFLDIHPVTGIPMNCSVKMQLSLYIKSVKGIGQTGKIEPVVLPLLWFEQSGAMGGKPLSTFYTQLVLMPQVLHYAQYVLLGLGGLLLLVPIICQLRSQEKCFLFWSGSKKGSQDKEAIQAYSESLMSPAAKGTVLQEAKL
row,SMILES,outcome
1,COc1cc2c(cc1OC)-c1cc(OCc3ccccc3Cl)nc(=O)n1CC2,inactive
2,Cc1ccc2nc3c(c(C(=O)OCC(=O)N(C)C4CCS(=O)(=O)C4)c2c1)CCCC3 (stereo unspecified),inactive
3,Cc1cc(N2CCN(C(=O)c3ccco3)CC2)n2ncc(-c3ccccc3)c2n1,inactive
4,Fc1ccc(-c2cc(-c3cccs3)cc(-c3ccccc3)n2)cc1,inactive
5,O=C(NCC1CCCO1)c1ccc2c(c1)N(Cc1ccc(F)cc1Cl)C(=O)CS2 (stereo unspecified),inactive
6,COc1ccccc1CCc1nnc(CCC(=O)N(C)Cc2cccc3cnccc23)o1,inactive
7,Cc1cc(C)cc(NC(=O)CCc2c(C)nn(-c3ccc(N4CCCCC4)nn3)c2C)c1,inactive
8,CC(C)(C)C(=O)Nc1sc2c(c1-c1nc3ccccc3[nH]1)CCCC2,inactive
9,COc1ccc(C2/C=C\CN(S(=O)(=O)c3ccc4ccccc4c3)CC(=O)N2Cc2ccc(F)cc2)cc1 (stereo unspecified),inactive
10,COc1ccc(CN2CCN(C(=O)c3ccc(S(=O)(=O)NCc4ccco4)cc3)CC2)cc1,inactive
11,Cc1c(C(=O)Nc2ccc(Cl)cc2)c2ccccn2c1CCc1ccncc1,inactive
12,CCCCCCC(=O)Nc1nc(C)c(-c2csc(Nc3ccc(Cl)cc3)n2)s1,inactive
13,O=C(NC1CC2CCCC(C1)N2C(=O)N1CCCCC1)C1CCCCC1 (stereo unspecified),inactive
14,Cc1cc(C)cc(N(CCC#N)C(=O)COC(=O)CCc2c[nH]c3ccccc23)c1,inactive
15,O=C(Nc1cccc(NC(=O)c2ccccc2[N+](=O)[O-])c1)c1ccccc1Cl,inactive
16,CC1Cc2ccccc2N1CC(=O)Nc1ccc(N2CCOCC2)cc1 (stereo unspecified),inactive
